Test results taken from PubChem BioAssay AID2314 (National Center for Advancing Translational Sciences (NCATS), 2010).
In all, about 300,000 compounds went through this assay and about 37,000 (12%) were called active. Only a selection was taken, and actives are over-represented in it overall. Unmarked numbers belong to inactive results. Rule as the data show it: active = max response mostly above about 13% (no sharp cut-off); inactive = mostly below about 14%.

Experiment: Cycloheximide Counterscreen for Small Molecule Inhibitors of Shiga Toxin; also: read at 38.3 µM for the half of the compounds with a filed dose; 0% is about no effect
Settings: cell reporter, cycloheximide protein synthesis inhibition counterscreen; stronger effect = higher value
For `COCCNC(=O)NC(=O)COC(=O)C1(c2ccc(Cl)cc2)CC1`, the max response was 7.97%.
For `CN(Cc1ccccc1)c1nc2c(c(=O)[nH]c(=O)n2C)n1CCSc1nc2ccccc2[nH]1`, the max response was 0.491%.
In the case of `Cc1cccc(NC(=O)NC(=S)NC(=O)c2ccccc2)c1`, the max response is reported as 42.2% (active).
`Cc1ccc(NC(=O)CN(C)C(=O)c2ccc(Br)o2)cc1` gave a max response of -4.89%.
`Cc1ccc(OCC(=O)Nc2ccc(S(=O)(=O)Nc3ccccn3)cc2)cc1` showed a max response of 1.04%.
`O=C(O)C1CC=CC2CCN(C3CCCCC3)C(=O)C21` (stereo unspecified) showed a max response of -7.95%.
Compound `O=c1[nH]c(=S)[nH]c2[nH]c(=S)[nH]c12` has a max response of -3.22%.
Compound `CCOCCn1c(-c2ccccc2)nc2ccccc21` has a max response of -1.28%.
With `COCC1CCN(C(=O)CCc2nnc(C3(c4ccc(Cl)cc4)CCC3)o2)C1` (stereo unspecified) the max response was 44% (active).
`O=C(Nc1cccc([N+](=O)[O-])c1)Nc1ccc(Cl)cn1` showed a max response of -1.76%.
Work on `CC(C)(C)n1nc2c(c1NC(=O)c1cc3ccccc3o1)CSC2` yielded a max response of 9.15%.
Work on `COc1ccc(CN2CCN(C(=O)CCC(=O)Nc3nnc(C(C)C)s3)CC2)cc1F` yielded a max response of -9.15%.
In the case of `O=C(O)c1ccc(N/N=C/c2cn(-c3ccccc3)nc2-c2cccs2)cc1`, the max response is reported as 14.7%.
In the case of `Oc1oc(-c2ccccc2Br)nc1/C=N/c1ccccn1`, the max response is reported as 34.5% (active).
For `CC(=O)Cn1cnc2c(cnn2-c2ccccc2)c1=O`, the max response was 20.7% (active).
For `O=C(OCC(=O)c1cccs1)C1=COCCO1`, the max response was 51.4% (active).
`O=C(NCc1cccnc1)c1nc(-c2cccs2)no1` gave a max response of 13.1%.
For `CCOc1ccc(C(C(=O)NC2CCCC2)N(C(=O)c2snc(C(N)=O)c2N)C2CCCC2)cc1` (stereo unspecified), the max response was -3%.
Compound `COc1cc2c(C(=O)N(C)c3cc(Cl)ccc3OC)cn(C)c(=O)c2cc1OC` has a max response of -3.47%.
Compound `CC1CCCC(C)N1/N=C/c1ccccc1OC(F)F` (stereo unspecified) has a max response of 7.52%.
For `Cc1ccc(NC(=O)C2CC2c2ccccc2)cc1` (stereo unspecified), the max response was 28.4% (active).
For `Cn1cnnc1SCC(=O)NNC(=O)COc1ccc(Br)cc1`, the max response was -2.49%.
For `CCc1ccccc1NC(=O)/C(=C/c1ccccc1)c1ccccc1`, the max response was 8.5%.
In the case of `COc1ccccc1C(C)NC(=O)Cc1ccsc1` (stereo unspecified), the max response is reported as 5.18%.
Compound `CSCCC(NC(=O)c1cc([N+](=O)[O-])cc([N+](=O)[O-])c1)c1nc2ccccc2[nH]1` (stereo unspecified) has a max response of -1.41%.
Work on `CCOC(=O)c1[nH]c2c(c1-c1ccccc1)C(=O)CC(c1ccc(Cl)cc1)C2` (stereo unspecified) yielded a max response of 5.07%.
For `COc1ccc(C)cc1-n1nnnc1SCC(=O)c1cc(C)n(Cc2ccco2)c1C`, the max response was 27.1%.
Compound `COc1ccc(S(=O)(=O)N2CCSCC2)cc1` has a max response of -2.78%.
`CN(C)C(=O)c1ccc2c(c1)C1C3CCC(C3)C1C(c1ccccc1)N2` (stereo unspecified) gave a max response of -4.56%.
Work on `COc1ccc(O)c(C(=O)c2cnc3c(c2)c(-c2ccc(F)cc2)c(C#N)c(=O)n3C)c1` yielded a max response of 11.3%.
In the case of `Cc1cccnc1NC(=O)c1cccc(S(=O)(=O)N2CCN(c3ccc(F)cc3)CC2)c1`, the max response is reported as -1.47%.
Compound `COc1cc(/C=N/N2CCN(c3ccccc3)CC2)ccc1OC(C)=O` has a max response of 15.1%.
`Nc1nc(SCc2cccc(Br)c2)n[nH]1` showed a max response of 0.308%.
With `COc1ccc(C(=O)NCCSc2ccccc2C)cc1` the max response was 46% (active).
With `O=C1Oc2ccccc2C(=O)/C1=C/c1ccccc1O` the max response was 12.4%.
`Cc1ccc(C(=O)Nc2cccc3ncccc23)cc1[N+](=O)[O-]` showed a max response of 9.95%.
In the case of `CC(C)c1c(C(=O)N/N=C/c2ccccc2C(=O)O)nnn1-c1nonc1N`, the max response is reported as 23.4%.
`CCOC(=O)CSc1nnc(-c2cccc(Br)c2)o1` showed a max response of -2.27%.
Compound `Cc1cc(N2CCOCC2)nc2ccc(NC(=S)N3CCN(Cc4ccccc4)CC3)cc12` has a max response of 3.98%.
Work on `Cc1ccccc1N1CCN(Cc2nc(Cc3ccccc3F)no2)CC1` yielded a max response of -1.36%.
In the case of `O=C1OC(/C=C/c2ccccc2)=NC/1=C/c1ccco1`, the max response is reported as -1.15%.
`CS(=O)(=O)Nc1cccc(C2=NN(C(=O)c3cccc(F)c3)C(c3cccs3)C2)c1` (stereo unspecified) gave a max response of -2.01%.
Work on `COc1ccccc1C1/C(=C(/O)c2ccc(OC(C)C)cc2)C(=O)C(=O)N1c1cc(C)on1` (stereo unspecified) yielded a max response of -2.72%.
Compound `Cc1cc2c(=O)n(CC(=O)NCC(=O)Nc3ccc(C(C)C)cc3)cnc2s1` has a max response of -5.28%.
Work on `Cc1cc(C(=O)NNC(=S)NC(C)c2ccccc2)cs1` (stereo unspecified) yielded a max response of -2.7%.
`CCOc1ccccc1N1C(=O)CC(Sc2nccc(C)n2)C1=O` (stereo unspecified) gave a max response of 0.743%.
For `CC(O)C(NS(=O)(=O)c1ccc(Cl)cc1)C(=O)OCc1cc([N+](=O)[O-])cc2c1OCOC2` (stereo unspecified), the max response was -0.904%.
`Cc1ccc(-n2c(O)c(C=Nc3ccc(S(=O)(=O)Nc4ncccn4)cc3)c3ccccc3c2=O)cc1C` showed a max response of 9.64%.
`C/C(=N/NC(=O)C1COc2ccccc2O1)c1ccco1` (stereo unspecified) showed a max response of 4.02%.
For `CN(c1ccc(C(=O)NCCC2=CCCCC2)cc1)S(C)(=O)=O`, the max response was 35.4% (active).
`COCCCNc1nc2c(-c3cccc(C(F)(F)F)c3)nnn2c2ccccc12` showed a max response of -2.05%.
In the case of `Oc1ccc(/C=N/Nc2ccc(C(F)(F)F)cn2)cc1O`, the max response is reported as 57.2% (active).
For `O=C(NCc1ccccn1)c1cc2ccccc2oc1=O`, the max response was 36% (active).
`NC(=O)C1CCN(C(=O)CC2C(=O)NCCN2Cc2cccc(Oc3ccccc3)c2)CC1` (stereo unspecified) gave a max response of -2.74%.
`CCCOc1ccc(Cc2c(O)nc(N)[nH]c2=O)cc1C` showed a max response of -2.37%.
In the case of `CCN1/C(=C/C(=S)Nc2ccccc2)Sc2ccccc21`, the max response is reported as 44.5% (active).
In the case of `Cc1ccc(NC(=O)COC(=O)C2C3CC4OC(=O)C2C4C3)cc1Cl` (stereo unspecified), the max response is reported as 6.04%.
In the case of `Cc1cc(NC(=O)CSc2nc3c(cc2C#N)CCCCC3)no1`, the max response is reported as 14.6% (active).
`O=C(NC1CCCCC1)C1CCC(CNS(=O)(=O)c2ccccc2)CC1` (stereo unspecified) showed a max response of -1.26%.
Work on `O=C(Cn1c(NCCO)nc2ccccc21)c1ccc(Cl)cc1Cl` yielded a max response of -1.01%.
Compound `O=C(O)CCC(=O)Nc1ccc(N2CCOCC2)cc1` has a max response of -3.84%.
In the case of `c1c2c(cc3sc(N4CCCCC4)nc13)OCCO2`, the max response is reported as 25.6% (active).
In the case of `CC(Cc1cccs1)NC(=O)c1cccc(Cl)c1` (stereo unspecified), the max response is reported as 54.9% (active).
In the case of `CC(C)C(=O)NCc1cc(-c2ccc(Cl)cc2)no1`, the max response is reported as 8.48%.
Compound `O=C(CNC(=O)OCc1ccccc1)Oc1cc2oc(=O)cc(-c3ccccc3)c2cc1Cl` has a max response of 7.2%.
With `Nc1cc(N)nc(SCc2cccc(F)c2)n1` the max response was 45.9% (active).
`COc1cccc(C(=O)NNC(=O)/C=C/c2ccccc2)c1` showed a max response of 0.531%.
`O=C(Nc1nccs1)c1cc(S(=O)(=O)N2CCOCC2)c(Cl)cc1Cl` gave a max response of -3.9%.
`O=C(NCc1ccccn1)c1cc(Br)ccc1Cl` gave a max response of 17.7%.
Work on `COC(=O)c1ccc(CN2CCCC(C(=O)Nc3cccc(-n4cnnn4)c3)C2)cc1` (stereo unspecified) yielded a max response of -1.47%.
In the case of `O=C(Nc1ccc2c(c1)CCC2)c1ccc(Br)s1`, the max response is reported as 72% (active).
Work on `CC1(C)CC(CCC(=O)Nc2ccccc2Cl)C(=O)O1` (stereo unspecified) yielded a max response of 5.32%.
`CCOc1ccc(/C=N/NC(=O)CSc2ccccn2)cc1O` gave a max response of 1.88%.
In the case of `Cc1nc2ccc(C(=O)O)cc2[nH]1`, the max response is reported as -7.8%.
Compound `Cc1cc(CNCc2c(C(=O)N(C)Cc3ccccc3)nc3ccccn23)nn1C` has a max response of 1.54%.
With `COc1ccc2cc(S(=O)(=O)Nc3ccccn3)ccc2c1` the max response was -3.68%.
In the case of `Cc1cccc(NC(=O)COc2ccccc2C)n1`, the max response is reported as 47.9% (active).
In the case of `Cc1nn(C(=O)c2ccoc2C)c(N)c1-c1ccccc1`, the max response is reported as 53.9% (active).
`CCC1CCCCN1C(=O)CSc1nc2c(c(=O)n1C)SC(C)C2` (stereo unspecified) showed a max response of 0.908%.
For `CCc1ccc(N(CC(=O)NCc2cccnc2)S(=O)(=O)c2ccccc2)cc1`, the max response was 9.39%.
`CC(C)C(=O)NCC(c1cccs1)S(=O)(=O)c1ccc(F)cc1` (stereo unspecified) showed a max response of -4.81%.
Compound `CC(C)c1ccc2oc(=O)cc(CN3CCN(Cc4ccccc4)CC3)c2c1` has a max response of -1.81%.
For `CCOC(=O)C1CN(S(=O)(=O)c2ccc(F)cc2)C1`, the max response was 1.16%.
Work on `CC(=O)Oc1ccccc1C1=NN(C(C)=O)C(c2ccccc2)C1` (stereo unspecified) yielded a max response of 9.57%.
With `Cc1csc(NC(=O)Nc2ccccc2[N+](=O)[O-])n1` the max response was 40.4% (active).
Work on `CC1CCc2c(nc3ncnn3c2Nc2ccc(OC(F)(F)F)cc2)C1` (stereo unspecified) yielded a max response of 0.841%.
With `COc1ccc(-c2cc(C(=O)N3CCN(Cc4ccc5c(c4)OCO5)CC3)on2)cc1OC` the max response was -9.89%.
In the case of `Cc1cc(Nc2ccccc2)n(C(=O)c2ccc(N)cc2)n1`, the max response is reported as 24% (active).
`Cc1cc2cc3c(cc2nc1SCC(=O)Nc1c(C)cccc1C)CCC3` showed a max response of 0.976%.
With `COc1cccc(-c2cc(C(=O)N/N=C/c3ccc(OC)c(COC(C)=O)c3)c3ccccc3n2)c1` the max response was 2.97%.
`CS(=O)(=O)N1CCN(CC(=O)NC2CCCC2)CC1` showed a max response of 2.24%.
With `Cc1ccc(CSc2nsc(C)c2C#N)cc1` the max response was 22% (active).
`CC(C)C(=O)N1CC(=O)Nc2ccc(F)cc2C1c1ccc(F)cc1` (stereo unspecified) gave a max response of 0.988%.
With `Cc1ccc(NC(=O)c2sccc2C)cc1[N+](=O)[O-]` the max response was 54.5% (active).
For `CC(c1ccccc1)(c1ccccc1)c1ccncc1`, the max response was -5.73%.
Work on `CC1(c2cccc([N+](=O)[O-])c2)CC(C)(C)N(C(=O)c2ccccc2)c2ccccc21` (stereo unspecified) yielded a max response of 4.81%.
With `CCCc1nc(SCC(=O)N2CCCC2)c2c(=O)n(C)c(=O)n(C)c2n1` the max response was -1.08%.
Work on `COc1ccc(C2NC(=O)N(C)C(C)=C2[N+](=O)[O-])cc1` (stereo unspecified) yielded a max response of -2.28%.
Work on `CC(=O)Nc1ccc(NC(=O)CCCNC(=O)c2ccc(Cl)cc2)cc1` yielded a max response of -0.304%.
`O=C(O)c1ccc(/C=N/Nc2nc(N3CCCCC3)nc(N3CCCCC3)n2)cc1` showed a max response of -2.21%.
With `CCC(=O)NC(=Nc1nc2ccccc2s1)NC(=O)CC` the max response was 28.7% (active).
